The source of these data is PubChem BioAssay (NCATS).

Results filed as inconclusive are left out. Activity calls are given as the source filed them. Calls come from the whole dose curve; as a rule, active = well fitted curve in the direction sought with a large enough effect; inconclusive = small, poorly fitted or top-dose-only effect, or another doubt; inactive = no such curve, though single readings can be large; an effect the other way counts as inactive or inconclusive.

Assay [1] has as its system MCC-13. Briefly: qHTS assay to identify novel small-molecules to repurpose for Merkel cell carcinoma treatment (AID 1296009). Note: nearly all actives have a fitted effect of over 60% in size. Conditions: MCC and control cell lines, CellTiter-Glo viability, 72 h; series mostly up to 46 µM. A digest of the protocol: (§1)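 Cells were treated for 72 hr at 37 degree celsius with compounds in 8- or 11-point dose response. Viability was read by CellTiter-Glo luminescence, normalized to no-cell (cytotoxicity) and DMSO controls.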

Assay [2] has as its system MCC-26. Described as above. Conditions: MCC and control cell lines, CellTiter-Glo viability, 72 h; series mostly up to 46 µM. Summed up:
as §1

For assay [3], the system named is MKL-1. The description is as above. Conditions: MCC and control cell lines, CellTiter-Glo viability, 72 h; series mostly up to 46 µM. A digest of the protocol:
as §1
(Cellular ATP, detected with luciferase, serves as a proxy for viable cell number.)

Assay [4] relates to MKL-2. The description is as above. Conditions: MCC and control cell lines, CellTiter-Glo viability, 72 h; series mostly up to 46 µM. Summed up:
as §1

The subject of assay [5] is UISO. The assay is described as above. Conditions: MCC and control cell lines, CellTiter-Glo viability, 72 h; series mostly up to 46 µM. A digest of the protocol:
as §1

For assay [6], the system named is WaGa. Described as above. Conditions: MCC and control cell lines, CellTiter-Glo viability, 72 h; series mostly up to 46 µM. Summed up: as §1
Assay [7] has as its system C33A. Briefly: Primary qHTS to identify gynecologic anti-cancer compounds using libraries of approved drugs and bioactive compounds (AID 1345084). Note: nearly all actives have a fitted effect of over 55% in size. Conditions: Gynecologic cancer cell panel viability, ATPlite luminescence, 48 h; series mostly up to 57.5 µM. A digest of the protocol: (§2)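 Measured: luminescence after ATPlite addition (15 min, RT). Exposure: 48 h, 37 C, 5% CO2.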

For assay [8], the system named is CAOV3. The assay is described as above. Conditions: Gynecologic cancer cell panel viability, ATPlite luminescence, 48 h; series mostly up to 57.5 µM. Summed up: as §2
Assay [9] relates to CASKI. Described as above. Conditions: Gynecologic cancer cell panel viability, ATPlite luminescence, 48 h; series mostly up to 57.5 µM. Summed up: as §2
Assay [10] relates to HeLa. The description is as above. Conditions: Gynecologic cancer cell panel viability, ATPlite luminescence, 48 h; series mostly up to 57.5 µM. A digest of the protocol: as §2
Assay [11] deals with Hek293T. The description is as above. Conditions: Gynecologic cancer cell panel viability, ATPlite luminescence, 48 h, control line for the selectivity index; series mostly up to 57.5 µM. A digest of the protocol:
as §2

Assay [12] has as its system JEG-3. The description is as above. Conditions: Gynecologic cancer cell panel viability, ATPlite luminescence, 48 h; series mostly up to 57.5 µM. Summed up: as §2
Assay [13] concerns OV90. Described as above. Conditions: Gynecologic cancer cell panel viability, ATPlite luminescence, 48 h; series mostly up to 57.5 µM. Summed up: as §2
Assay [14] has as its system PA-1. Described as above. Conditions: Gynecologic cancer cell panel viability, ATPlite luminescence, 48 h; series mostly up to 57.5 µM. Summed up:
as §2

The test system of assay [15] is SKOV3. The description is as above. Conditions: Gynecologic cancer cell panel viability, ATPlite luminescence, 48 h; series mostly up to 57.5 µM. Summed up:
as §2

The test system of assay [16] is Tov-21-G. The assay is described as above. Conditions: Gynecologic cancer cell panel viability, ATPlite luminescence, 48 h; series mostly up to 57.5 µM. Summed up:
as §2

In assay [17] the test system is Es-2. The assay is described as above. Conditions: Gynecologic cancer cell panel viability, ATPlite luminescence, 48 h; series mostly up to 57.5 µM. A digest of the protocol: as §2
Potency is the fitted concentration of half-maximal effect.

`Cc1cc(-c2ccccc2)nnc1NCCN1CCOCC1`: the Potency result in assay [1], in [2], in [3], in [4], in assay [5] and in [6] was “inactive” throughout. Besides, the Potency entry in [7], in assay [8], in [9], in [10], in assay [11] and in [12] was “inactive” each time. The Potency entry in assay [13], in assay [14], in [15] and in assay [16] was “inactive” each time.
Regarding `O=S(=O)(O)c1ccc(O)cc1`, the Potency result in [1], in [2], in [3], in [4], in assay [5] and in [6] was “inactive” in each case. The Potency entry in assay [7], in assay [9], in assay [17], in assay [10], in assay [11] and in assay [12] was “inactive” throughout. The Potency result in assay [14], in [15] and in assay [16] was “inactive” in each case.
For the compound `COC(=O)C(c1ccccc1Cl)N1CCc2sccc2C1` (stereo unspecified), the Potency entry in assay [1], in assay [2], in [3], in assay [4], in [5] and in assay [6] was “inactive” in each case. Besides, the Potency entry in assay [7], in [9], in [17], in assay [10], in [11] and in [12] was “inactive” in each case. In addition, the Potency result in assay [13], in assay [14], in [15] and in assay [16] was “inactive” each time.
Take `CC(C)(C)NC[C@H](O)COc1cccc2c1CCCC2=O`: the Potency entry in [1], in assay [2], in [3], in [4], in assay [5] and in assay [6] was “inactive” throughout. Moreover, the Potency result in assay [7], in assay [9], in assay [17], in assay [10], in assay [11] and in assay [12] was “inactive” in each case. The Potency entry in [13], in [14] and in [16] was “inactive” in each case.
Take `O=C(NCCc1c[nH]c2ccccc12)c1cccnc1`: the Potency entry in [1], in assay [2], in assay [3], in [4], in assay [5] and in assay [6] was “inactive” each time. Also, the Potency result in [7], in [8], in assay [9], in [10], in [11] and in assay [12] was “inactive” throughout. Besides, the Potency entry in assay [14], in assay [15] and in assay [16] was “inactive” throughout.
With `CCCCCCCCCCCCCC(=O)OC(C)C`, the Potency result in assay [1], in assay [2], in assay [3], in assay [4], in assay [5] and in assay [6] was “inactive” throughout. Further, the Potency result in assay [7], in [9], in assay [17], in [10], in assay [11] and in [12] was “inactive” in each case. For the same compound, the Potency entry in assay [13], in assay [14], in [15] and in assay [16] was “inactive” throughout.
For `CCN(CC)CCNC(=O)c1cc(Br)c(N)cc1OC`, the Potency result in [1], in assay [2], in [3], in assay [4], in assay [5] and in assay [6] was “inactive” each time. Moreover, the Potency entry in assay [7], in assay [8], in [9], in assay [17], in assay [10] and in assay [11] was “inactive” throughout. In addition, the Potency result in [12], in assay [14], in assay [15] and in assay [16] was “inactive” throughout.
As for `O=C(O)CCc1nc2ccccc2[nH]1`, the Potency result in [1], in [2], in assay [3], in assay [4], in assay [5] and in [6] was “inactive” in each case. Moreover, the Potency entry in [7], in [8], in [9], in assay [17], in assay [10] and in assay [11] was “inactive” each time. Also, the Potency result in assay [12], in [13], in assay [15] and in [16] was “inactive” throughout.
`Cl/C(=C\n1cncn1)c1ccc(Cl)cc1Cl`: the Potency result in assay [1], in [2], in assay [3], in assay [4], in assay [5] and in assay [6] was “inactive” throughout. For the same compound, the Potency result in [7], in [8], in [9], in assay [17], in [11] and in assay [12] was “inactive” throughout. The Potency entry in assay [13], in assay [14], in assay [15] and in assay [16] was “inactive” in each case.
For `c1ccc(CC2=NCCN2)cc1`, the Potency result in assay [1], in assay [2], in assay [3], in assay [5], in [7] and in assay [9] was “inactive” each time. Besides, the Potency entry in assay [17], in assay [10], in [11], in assay [12], in [13] and in assay [14] was “inactive” throughout. Besides, the Potency result in [15] and in assay [16] was “inactive” in each case.
For `C/C=C/C=N/NC(=O)c1ccncc1`, the Potency entry in assay [1], in [2], in assay [7], in [8], in assay [9] and in [17] was “inactive” throughout. Moreover, the Potency result in [10], in assay [11], in assay [12], in assay [13], in [14] and in assay [15] was “inactive” each time. Moreover, the Potency entry in assay [16] is “inactive”.
As for `CCC1NC(=O)c2cc(S(N)(=O)=O)c(Cl)cc2N1` (stereo unspecified), the Potency result in [1], in [3], in assay [4], in assay [5], in assay [6] and in [7] was “inactive” in each case. For the same compound, the Potency result in assay [8], in assay [9], in assay [17], in [10], in assay [11] and in assay [12] was “inactive” throughout. Further, the Potency entry in assay [13], in assay [14], in assay [15] and in assay [16] was “inactive” each time.
On to `CC[C@H](c1ccc(O)cc1)[C@@H](CC)c1ccc(O)cc1`, for which the Potency entry in [1], in assay [2], in [3], in assay [7], in [8] and in assay [9] was “inactive” each time. The Potency result in [17], in assay [10], in [12], in assay [14], in assay [15] and in assay [16] was “inactive” throughout.
As to `CCO[C@@H]1O[C@H](C(COCc2ccccc2)OCc2ccccc2)[C@H](OCc2ccccc2)[C@H]1O` (stereo partly specified), the Potency result in assay [1], in [2], in assay [3], in assay [7], in assay [9] and in assay [11] was “inactive” throughout. Further, the Potency entry in assay [12], in assay [13], in assay [14], in assay [15] and in assay [16] was “inactive” each time. Besides, the Potency in assay [6] is 26.6 µM (active).
For `O=[N+]([O-])c1ccc(/C=N\O)o1`, the Potency entry in assay [1], in assay [2], in assay [7], in assay [8], in assay [9] and in assay [17] was “inactive” each time. The Potency entry in assay [10], in [11], in assay [12], in assay [14], in [15] and in [16] was “inactive” throughout. Moreover, the Potency in [3] was 18.8 µM (active); in assay [6], 23.7 µM (active).
As to `CNCCCCOc1ccccc1Cc1ccccc1`, the Potency result in [1], in assay [2], in [10], in [12], in [14] and in [16] was “inactive” in each case. Also, the Potency is 18.8 µM (active) in assay [4], 18.8 µM (active) in assay [6] and 25.1 µM (active) in [7].
Consider `CC(=O)OC[C@H]1O[C@@H](n2ncc(=O)[nH]c2=O)[C@H](OC(C)=O)[C@@H]1OC(C)=O`, for which the Potency result in assay [1], in assay [2], in assay [3], in assay [4], in [5] and in assay [7] was “inactive” each time. Further, the Potency result in assay [10], in [11], in assay [12], in assay [13] and in assay [15] was “inactive” in each case.
For `CN(CCCN1c2ccccc2CCc2ccccc21)CC(=O)c1ccc(Cl)cc1`, the Potency entry in assay [1], in assay [2], in [3], in assay [7], in assay [8] and in [9] was “inactive” in each case. Besides, the Potency result in [17], in assay [10], in assay [11], in assay [12], in assay [13] and in [14] was “inactive” throughout. For the same compound, the Potency result in [15] and in assay [16] was “inactive” each time.
